Source: PubChem BioAssay AID1030 (National Center for Advancing Translational Sciences (NCATS), 2008)
Out of some 220,000 compounds screened, about 16,000 (7.3%) were called active. About 25% were inconclusive and are not listed. Calls come from the whole dose curve; as a rule, active = well fitted inhibition curve with a large enough effect (not every such curve was filed as active); inconclusive = small, poorly fitted or top-dose-only effect, or another doubt; inactive = no such curve, though single readings can be large or run the other way. The full list was thinned out, with actives kept by preference.

The compounds below were run against Aldehyde dehydrogenase 1A1 (Homo sapiens) (UniProt P00352) (assay: qHTS Assay for Inhibitors of Aldehyde Dehydrogenase 1 (ALDH1A1)). Settings: Purified ALDH1A1, NADH fluorescence, propionaldehyde substrate; series mostly up to 75.3 µM; activity, negative = inhibition: at the top concentration.
Chain of Aldehyde dehydrogenase 1A1 (Homo sapiens) (P00352 whole entry, looked up): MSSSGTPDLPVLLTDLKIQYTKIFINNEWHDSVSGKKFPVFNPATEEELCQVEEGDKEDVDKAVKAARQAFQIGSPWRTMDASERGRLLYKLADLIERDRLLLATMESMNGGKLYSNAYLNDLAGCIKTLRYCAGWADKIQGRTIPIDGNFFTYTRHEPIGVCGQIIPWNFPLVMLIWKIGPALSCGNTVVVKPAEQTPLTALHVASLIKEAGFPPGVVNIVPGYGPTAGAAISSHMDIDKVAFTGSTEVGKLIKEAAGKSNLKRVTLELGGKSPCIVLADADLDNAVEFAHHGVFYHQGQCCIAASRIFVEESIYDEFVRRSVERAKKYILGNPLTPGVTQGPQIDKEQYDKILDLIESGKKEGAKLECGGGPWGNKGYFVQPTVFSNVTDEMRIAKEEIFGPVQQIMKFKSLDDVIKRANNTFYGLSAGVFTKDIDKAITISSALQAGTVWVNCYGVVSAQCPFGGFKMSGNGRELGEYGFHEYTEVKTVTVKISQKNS
Potency is the fitted concentration of half-maximal effect.
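Throughout, for activity, negative = inhibition: plate controls were no enzyme wells and a reference inhibitor.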

Compound | activity, negative = inhibition | Potency
CCOC(=O)N1CCN(C(=O)CN(c2ccc(C)c(C)c2)S(=O)(=O)c2ccccc2)CC1 | 1.51% (inactive) | –
NC(=O)Cc1nc2scc(-c3ccc(Cl)cc3)c2c(=O)[nH]1 | -1.08% (inactive) | –
CC1CCN(Cc2nc(-c3ccc(Cl)cc3)no2)CC1 | 0.85% (inactive) | –
COc1ccc(-c2cc(C(=O)NCc3ccco3)no2)cc1OC | -8.06% (inactive) | –
CN(C)S(=O)(=O)c1ccc(NC(=O)N2CCOCC2)cc1 | 7.69% (inactive) | –
CSc1ncccc1C(=O)OCc1ccc(Br)cc1 | 9.11% (inactive) | –
CC(=O)N1CCN(CCN=CC2=C(O)CC(C)(C)CC2=O)CC1 | -14.2% (inactive) | –
COc1ccc(N2C(=O)C(CC(=O)Nc3ccccc3)N(Cc3ccc(OC)c(OC)c3)C2=O)cc1 (stereo not drawn) | 2.78% (inactive) | –
CCC(C)[C@@H](C(=O)N1CCNCC1)n1cc(CCCCN)nn1 (stereo partly drawn) | 2.27% (inactive) | –
O=C(CSc1nnc(-c2ccncc2)n1C1CCCCC1)Nc1ccccc1 | 1.01% (inactive) | –
Cc1ccnc(Nc2nc3ccccc3s2)n1 | 3.21% (inactive) | –
O=S(=O)(Nc1ccccn1)c1cccc(S(=O)(=O)c2ccc(Cl)cc2)c1 | -14.8% (inactive) | –
OC(COc1cccc(OCC(O)CN2CCCC2)c1)CN1CCCC1 (stereo not drawn) | -4.35% (inactive) | –
CCc1ccc(NC2Nc3cc(C)nn3S2)cc1 (stereo not drawn) | – | 10 µM (active)
COn1c(-c2ccc(Cl)cc2Cl)nc2ncccc21 | 15.4% (inactive) | –
Cc1cccc(NC(=S)Nc2ccc3cn[nH]c3c2)c1 | – | 10 µM (active)
CNC(=O)CSc1nnnn1-c1ccc(C)cc1C | 3.38% (inactive) | –
CC(C)(C)c1nc(NCC2CCCO2)c2nnn(Cc3ccccc3)c2n1 (stereo not drawn) | 6.84% (inactive) | –
CCCCNC(=O)CSc1nc2n[nH]c(C)c2c(=N)n1-c1cccc(Cl)c1C | -1.49% (inactive) | –
COc1cc(-c2nn3c(-c4cccc(C)c4)nnc3s2)cc(OC)c1OC | 6.41% (inactive) | –
COC(=O)C1=C(C)OC(N)=C(C#N)C1c1cc(OC)ccc1OC (stereo not drawn) | 3.09% (inactive) | –
COc1ccc(-c2nn3c(-c4ccccc4)nnc3s2)cc1OC | – | 25.1 µM (active)
COc1cc(OC)c(C2=NOC(C(=O)Nc3c(C)n(C)n(-c4ccccc4)c3=O)C2)cc1Cl (stereo not drawn) | 5.57% (inactive) | –

Compound | activity, negative = inhibition | Potency
COc1ccc(C2CC(c3cccs3)Nc3nnnn32)cc1 (stereo not drawn) | -3.25% (inactive) | –
CCOC(=O)N1CCN(C(=O)c2ccccc2N(Cc2ccccc2)S(=O)(=O)c2ccc(OC)cc2)CC1 | 3.86% (inactive) | –
Cc1ccc(C(=O)N2CCN(C(=O)N3CCOCC3)CC2)cc1 | -11.9% (inactive) | –
CC[C@@]12C=C(/C=C/c3ccccc3)[C@](CC)(C1)[C@H](c1ccccc1)CC2=O | -3.32% (inactive) | –
O=C(c1snnc1-c1ccccc1)N1CCOCC1 | 2.9% (inactive) | –
CCC(=O)Nc1cc(C(F)(F)F)ccc1N1CCCC1 | 11.1% (inactive) | –
Nc1ccc(SCCN2C(=O)c3ccccc3C2=O)cc1 | 1.44% (inactive) | –
CCOC(=O)CNC(=O)/C(=C\c1ccc(F)cc1)NC(=O)c1ccccc1 | 16.3% (inactive) | –
CC1CCC(N2CC(=O)N(Cc3ccc4c(c3)OCO4)C(c3ccc(F)cc3)C2=O)CC1 (stereo not drawn) | -13% (inactive) | –
COc1cccc(Oc2ccc(N)cc2)c1 | -8.54% (inactive) | –
COC(=O)CC1=NN(c2nc(C)cc(C)n2)C(=O)C1 | 2.76% (inactive) | –
COc1ccc(C2=NN(c3ccccc3)C(c3cccs3)C2)cc1 (stereo not drawn) | 14.6% (inactive) | –
N#Cc1ccccc1-n1c(N)c(C(=O)N2CCCC2)sc1=S | – | 11.2 µM (active)
CCC(C(=O)OCC(=O)Nc1ccccc1-c1ccccc1)c1ccccc1 (stereo not drawn) | -5.66% (inactive) | –
CC(/C=C/C1(O)C(C)CC(=O)CC1(C)C)OC1OC(CO)C(O)C(O)C1O (stereo not drawn) | 7.29% (inactive) | –
CCCCCCC(=O)N(O)C1CC(=O)N(c2ccccc2)C1=O (stereo not drawn) | – | 0.316 µM (active)
Cc1oc(-c2ccccc2Cl)[n+]([O-])c1C | – | 22.4 µM (active)
CC(C)CCN1CCN(Cc2cn[nH]c2C2CCCCC2)CC1CCO (stereo not drawn) | 1.48% (inactive) | –
O=C1N=C(N2CCOCC2)S/C1=C\C=C/c1ccccc1 | 0.576% (inactive) | –
CN(C)S(=O)(=O)c1ccc(NC(=O)COC(=O)Cn2[nH]c(=O)c3ccccc3c2=O)cc1 | – | 28.2 µM (active)
COc1ccc(C(=O)OCC(=O)NCC2CCCCC2)cc1S(=O)(=O)N1CCCc2ccccc21 | – | 20 µM (active)
Cc1noc(C)c1COC(=O)COc1ccc(-c2ccccc2)cc1 | -3.27% (inactive) | –
COc1ccc(-c2nc(N)sc2C2(O)C(=O)Nc3c(Br)cc(F)cc32)cc1OC (stereo not drawn) | – | 11.2 µM (active)

Compound | activity, negative = inhibition | Potency
CCOc1ccc(NC(=O)CSc2nc3c(c(=O)n2-c2ccccc2OC)SCC3)cc1 | – | 17.8 µM (active)
COc1ccc(S(=O)(=O)Nc2ccc(O)c(Sc3nc4ccccc4s3)c2)cc1 | – | 17.8 µM (active)
COCC(C)NC(=O)c1ccc(Cl)c(Cl)c1 (stereo not drawn) | 3.63% (inactive) | –
COc1ccccc1NC(=O)C[n+]1ccccc1 | 0.275% (inactive) | –
CC1(C)O[C@@H]2C[C@@H]3[C@H]4C[C@@H](F)C5=CC(=O)C=C[C@]5(C)[C@@]4(F)[C@@H](O)C[C@]3(C)[C@]2(C(=O)CO)O1 | 12.1% (inactive) | –
CCN(CCCNC(=O)CCn1c(=O)[nH]c2ccsc2c1=O)c1ccccc1 | -8.83% (inactive) | –
Cc1ccc(SCCC(=O)Nc2cc(C)on2)cc1 | -1.48% (inactive) | –
Cc1ccc(NC(=S)N(Cc2ccco2)C(C)c2cccs2)cc1 (stereo not drawn) | 9.71% (inactive) | –
COc1ccc(NC(=S)NCC2CCN(c3ccc(OC)cc3)C2)cc1 (stereo not drawn) | – | 35.5 µM (active)
COc1cc(COCC(O)CN2CCN(Cc3ccc4c(c3)OCO4)CC2)cc(OC)c1OC (stereo not drawn) | -0.814% (inactive) | –
Cc1ccc(S(=O)(=O)NCC(C)NS(C)(=O)=O)cc1 (stereo not drawn) | – | 14.1 µM (active)
CCn1cc(CN2CCCC(CNS(=O)(=O)Cc3ccccc3)C2)cn1 (stereo not drawn) | 5.21% (inactive) | –
COc1ccc(NC(=O)C(Br)C(C)C)cc1 (stereo not drawn) | 8% (inactive) | –
CC1COc2ccccc2N1S(=O)(=O)c1ccccc1 (stereo not drawn) | -0.879% (inactive) | –
CCCCC(=O)Nc1nc(C)c(-c2csc(Nc3ccc(Cl)cc3)n2)s1 | – | 11.2 µM (active)
Cc1cc(OCC(=O)NC2CCN(C)CC2)ccc1[N+](=O)[O-] | -7.92% (inactive) | –
Cc1cccc(NC(=O)c2cccc(C(F)(F)F)c2)c1 | 4.83% (inactive) | –
Cc1ccc(S(=O)(=O)NC2(C(F)(F)F)NC(=O)N(CCc3ccccc3)C2=O)cc1 (stereo not drawn) | 11.8% (inactive) | –
CCOc1ccc(C(=O)NC(=S)Nc2ccc(NC(=O)C(C)C)cc2)cc1[N+](=O)[O-] | 0.53% (inactive) | –
Cc1cccc(N(C(=O)Cc2cccs2)C(C(=O)NCc2ccco2)c2ccncc2)c1 (stereo not drawn) | 1.4% (inactive) | –
Cc1cccc(CNc2cc(-c3ccccc3Cl)ncn2)c1 | -14.6% (inactive) | –
CCN(CC)CCNc1nc(-c2ccc(OC(F)F)cc2)c(C)s1 | -2.65% (inactive) | –
